From PubChem BioAssay
Active and inactive are the calls of the source. Unless noted, the rule behind the calls is not given here.

Experiments:
[1] = resazurin metabolic signal in HepG2 cells – cell-based, resazurin fluorescence, 24 h, PK04 Diversity Set, profiling panel (AID 1172); conditions: HepG2 viability, higher = more signal; note: test concentration not given here
[2] = budding yeast growth changes without added modifier – OD600, strain BY4716, 24 h, basal condition, primary screen (AID 1173); conditions: S. cerevisiae BY4716 growth, OD600, 24 h; higher = more signal, called active from +8 up or from −8 down
[3] = viability profiling in MM1S myeloma cells – cell-based, resazurin fluorescence, basal, 24 h, PK04 Diversity Set, profiling panel (AID 1174); conditions: higher = more signal, called active from +8 up or from −8 down;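 note: MM1S multiple myeloma cell line; test concentration not given here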
[4] = target: Dihydroorotate dehydrogenase (quinone), mitochondrial (Plasmodium falciparum (isolate 3D7)) (UniProt Q08210); experiment: inhibition of P. falciparum DHODH – biochemical, C-terminal His tag, absorbance 600 nm, primary screen (AID 1175); conditions: PfDHODH enzyme, DCIP absorbance 600 nm; higher = more signal, called active from +8 up or from −8 down;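 note: recombinant parasite enzyme with a five histidine tag at its C terminus; test concentration not given here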
[5] = inhibition of PAO1 biofilm formation – strain PAO1, LB-PBS medium, absorbance 600 nm, primary screen (AID 1176); note: test concentration not given here; conditions: P. aeruginosa PAO1 growth/biofilm, A600, 12 h; higher = more signal
[6] = growth modulation of vineyard yeast isolate – strain RM11-1a, OD600, basal, 24 h, primary screen (AID 1177);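 note: cultures grown under basal conditions with no added stressor; test concentration not given here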; conditions: S. cerevisiae RM11-1a growth, OD600, 24 h; higher = more signal, called active from +8 up or from −8 down
[7] = growth of efflux-deficient E. coli DRC39 – strain DRC39, OD650, 24 h, E. coli filamentation inducers, primary screen (AID 1178);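 note: growth measured as culture turbidity by optical density at 650 nm; test concentration not given here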; conditions: E. coli DRC39 acrAB, higher = more signal, called active from +8 up or from −8 down
[8] = growth of efflux-deficient E. coli DRC39 – strain DRC39, OD650, 48 h, E. coli filamentation inducers, primary screen (AID 1179);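 note: screen aims at cell division blockers that make cells filament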; conditions: E. coli DRC39 delta-acrAB growth, higher = more signal, called active from +8 up or from −8 down
[9] = viability profiling in RPMI8226 myeloma cells – cell-based, resazurin fluorescence, basal, 24 h, PK04 Diversity Set, profiling panel (AID 1180); conditions: higher = more signal;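 note: RPMI8826 multiple myeloma cell line at 5000 cells per well; test concentration not given here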
[10] = target: E3 ubiquitin-protein ligase XIAP (Homo sapiens) (UniProt P98170); experiment: small molecules binding XIAP protein – biophysical, small-molecule microarray, fluorescence 635 nm, primary screen (AID 1181); conditions: higher = more signal;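 note: score merges 667 nm emission and signal to noise over triplicate slides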
Sequence of E3 ubiquitin-protein ligase XIAP (Homo sapiens) (P98170 whole entry, looked up): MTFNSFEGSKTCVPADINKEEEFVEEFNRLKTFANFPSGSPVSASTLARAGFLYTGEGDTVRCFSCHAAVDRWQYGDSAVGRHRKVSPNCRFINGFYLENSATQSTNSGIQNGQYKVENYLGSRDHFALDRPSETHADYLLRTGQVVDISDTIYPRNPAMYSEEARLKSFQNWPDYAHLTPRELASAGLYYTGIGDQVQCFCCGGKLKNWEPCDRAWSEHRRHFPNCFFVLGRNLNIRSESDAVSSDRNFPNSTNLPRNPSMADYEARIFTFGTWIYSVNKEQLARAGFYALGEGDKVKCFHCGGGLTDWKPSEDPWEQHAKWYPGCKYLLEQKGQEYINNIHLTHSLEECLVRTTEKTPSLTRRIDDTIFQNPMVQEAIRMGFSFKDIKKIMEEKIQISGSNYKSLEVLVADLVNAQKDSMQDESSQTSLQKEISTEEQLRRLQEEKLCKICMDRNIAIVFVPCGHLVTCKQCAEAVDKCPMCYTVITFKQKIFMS

Sequence of Dihydroorotate dehydrogenase (quinone), mitochondrial (Plasmodium falciparum (isolate 3D7)) (Q08210 whole entry, looked up): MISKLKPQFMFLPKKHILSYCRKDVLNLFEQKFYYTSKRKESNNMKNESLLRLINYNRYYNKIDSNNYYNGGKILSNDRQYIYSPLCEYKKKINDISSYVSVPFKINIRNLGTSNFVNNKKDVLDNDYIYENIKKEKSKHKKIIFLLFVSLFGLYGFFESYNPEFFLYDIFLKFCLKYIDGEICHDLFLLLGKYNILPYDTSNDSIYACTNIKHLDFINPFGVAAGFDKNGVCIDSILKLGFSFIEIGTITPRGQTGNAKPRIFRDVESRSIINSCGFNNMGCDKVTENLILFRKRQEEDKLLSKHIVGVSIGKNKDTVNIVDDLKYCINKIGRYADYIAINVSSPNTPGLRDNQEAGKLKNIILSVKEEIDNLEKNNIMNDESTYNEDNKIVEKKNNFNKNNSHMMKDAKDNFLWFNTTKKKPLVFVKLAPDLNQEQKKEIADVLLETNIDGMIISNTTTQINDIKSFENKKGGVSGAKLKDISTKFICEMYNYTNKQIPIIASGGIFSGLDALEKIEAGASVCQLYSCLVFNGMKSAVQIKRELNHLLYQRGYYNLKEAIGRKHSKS

| Compound | z-score [1] | z-score [2] | z-score [3] | composite z-score [4] | z-score [5] | z-score [6] | z-score [7] | z-score [8] | z-score [9] | composite z-score [10] |
| --- | --- | --- | --- | --- | --- | --- | --- | --- | --- | --- |
| C=CCOC(=O)[C@@H]1[C@H]2C(=O)O[C@H](c3ccccc3)[C@H](c3ccccc3)N2[C@H](c2ccc(OCCOC(=O)[C@H]3C[C@H]4C(=O)N[C@@H](CCCCNC(C)=O)C(=O)N4[C@H]3c3ccc(O)cc3)cc2)[C@@]12C(=O)Nc1ccc(I)cc12 | -0.0657 | 1.87 (inactive) | -0.967 (inactive) | 0.626 (inactive) | 2.56 (inactive) | 2.34 (inactive) | -0.0715 (inactive) | -0.649 (inactive) | -0.145 | -0.0566 |
| CCCC[C@@H]1C[C@H]1[C@@H](NC(=O)c1cccs1)c1ccc(Cl)cc1 | -0.513 | 0.831 (inactive) | -0.0593 (inactive) | -3.8 (inactive) | 2.82 (inactive) | 0.595 (inactive) | -0.249 (inactive) | -0.586 (inactive) | 0.513 | 0.267 |
| COC(=O)[C@@]1(Cc2ccccc2)[C@H]2c3cc(C(=O)N4CCCC4)n(CCN4CNCC4=O)c3C[C@H]2CN1C(=O)c1ccccc1 | 0.276 | 0.864 (inactive) | 0.327 (inactive) | -0.482 (inactive) | -0.167 (inactive) | -0.189 (inactive) | 0.499 (inactive) | -0.321 (inactive) | 0.742 | 0.414 |
| N#Cc1ccc(NN2C(C(O)CCc3ccccc3)C=CC3C(=O)N(c4ccccc4)C(=O)C32)cc1 (stereo not given) | -0.618 | -0.333 (inactive) | -0.611 (inactive) | -2.09 (inactive) | 1.01 (inactive) | -1.97 (inactive) | 0.143 (inactive) | 0.7 (inactive) | -0.152 | -0.127 |
| CCCC=C(CCC)[C@@H](NS(=O)(=O)c1ccc(-c2ccccc2)cc1)c1ccc(C(=O)OC)cc1 | 0.0252 | 1.72 (inactive) | 0.303 (inactive) | -4.09 (inactive) | 2.67 (inactive) | 0.239 (inactive) | -0.811 (inactive) | -0.299 (inactive) | 0.305 | -0.0948 |
| C=CC[C@@]1(C(=O)NCC(O)CO)N=C(c2ccc(OCCCO)cc2)O[C@@H]1c1ccccc1CN=[N+]=[N-] (stereo not given in full) | -0.192 | -1.14 (inactive) | -0.754 (inactive) | 0.592 (inactive) | 0.385 (inactive) | -0.0334 (inactive) | 0.613 (inactive) | 1.52 (inactive) | 0.516 | 0.254 |
| Cc1ccc(S[C@]2(C(=O)NC(C)C)CC(=O)N(C3Cc4ccccc4C3)[C@@H]2c2ccc(CO)cc2)cc1 | 0.0858 | -0.0445 (inactive) | 0.48 (inactive) | -0.335 (inactive) | 0.229 (inactive) | -0.792 (inactive) | -0.127 (inactive) | -0.768 (inactive) | 0.33 | 0.0181 |
| NC(=O)NCC#Cc1ccc2c(c1)[C@]1(C(=O)N2)[C@H](c2ccccc2OCCO)N2[C@H](c3ccccc3)[C@H](c3ccccc3)OC(=O)[C@H]2[C@@H]1C(=O)N1CCN(c2ncccn2)CC1 | -0.381 | 0.887 (inactive) | -0.17 (inactive) | -0.343 (inactive) | 2.31 (inactive) | 2.03 (inactive) | 1.27 (inactive) | 0.158 (inactive) | 1.19 | -0.178 |
| C=C(CCCC)/C(=C/C[C@H](OC(=O)c1ccncc1)c1cccc(OCCO)c1)c1cc(C(=O)OC)ccc1OC | 1.06 | -0.0252 (inactive) | 0.585 (inactive) | -1.61 (inactive) | -0.988 (inactive) | -0.549 (inactive) | -0.232 (inactive) | -0.0622 (inactive) | 0.15 | -0.0916 |
| COCCOC(=O)N1C(=O)[C@@]2(c3cc(C#CC4=CCCCC4)ccc31)[C@H](C(=O)NC[C@H](O)c1ccccc1)[C@H]1C(=O)O[C@H](c3ccccc3)[C@H](c3ccccc3)N1[C@@H]2c1ccc(OCCO)cc1 | 0.604 | 1.61 (inactive) | -1.68 (inactive) | -0.773 (inactive) | 2.83 (inactive) | 2.7 (inactive) | -0.276 (inactive) | 0.0077 (inactive) | -1.44 | -0.26 |
| O=C1C[C@@](C(=O)NC2CC2)(c2ccc([N+](=O)[O-])cc2)[C@@H](c2ccc(CO)cc2I)N1CC12CC3CC(CC(C3)C1)C2 | -3.54 | 0.579 (inactive) | -6.88 (inactive) | 1.59 (inactive) | 1.2 (inactive) | 2.54 (inactive) | -0.56 (inactive) | -0.869 (inactive) | -5.45 | -0.095 |
| O=C1O[C@H](c2ccccc2)[C@H](c2ccccc2)N2[C@H]1[C@@H](C(=O)Nc1nc3ccccc3s1)[C@]1(C(=O)Nc3ccc(C#CC4=CCCCC4)cc31)[C@H]2c1ccccc1OCCO | 0.111 | 1.86 (inactive) | -0.912 (inactive) | 0.835 (inactive) | 2.73 (inactive) | 2.71 (inactive) | -1.27 (inactive) | -1.24 (inactive) | -0.711 | 0.0705 |
| CC[C@@H]1C=C(C(=O)O)[C@H](c2ccccc2)N1S(=O)(=O)c1ccc([N+](=O)[O-])cc1 | 0.244 | 0.736 (inactive) | -0.253 (inactive) | 0.264 (inactive) | -0.461 (inactive) | -0.1 (inactive) | -2.44 (inactive) | -1.84 (inactive) | 0.0416 | 0.101 |
| COc1cc(CO)cc(I)c1O[C@H]1C=C(C(=O)NCCO)C[C@@H](N(CC2CCCCC2)C(=O)c2cc3ccccc3oc2=O)[C@@H]1O | 0.479 | -0.514 (inactive) | 0.308 (inactive) | -0.23 (inactive) | 0.343 (inactive) | 0.372 (inactive) | 0.663 (inactive) | 0.283 (inactive) | 0.393 | -0.12 |
| C=CCC(OC(C)=O)[C@@H]1[C@@H](N(Cc2cccc3ccccc23)C(=O)c2ccc(C)cc2)c2cc(OCCCO)ccc2N1C(=O)c1ccc(-c2ccccc2)cc1 (stereo not given in full) | 0.335 | -0.93 (inactive) | 1.01 (inactive) | -2 (inactive) | -0.0178 (inactive) | -1.51 (inactive) | 0.611 (inactive) | 0.861 (inactive) | 0.734 | 0.146 |
| C#CCCCON=C1C[C@@H](O)[C@@H](O)[C@@H]2[C@@H]3C(=O)N(Cc4ccc5c(c4)OCO5)C(=O)[C@@H]3CC[C@H]12 | 0.168 | 0.0943 (inactive) | -0.255 (inactive) | -0.338 (inactive) | -0.708 (inactive) | 0.162 (inactive) | 0.483 (inactive) | 0.961 (inactive) | 0.126 | -0.127 |
| COCCOC(=O)N1C(=O)[C@@]2(c3cc(C#CCC(C(=O)OC)C(=O)OC)ccc31)[C@H](c1ccccc1OCCO)N1[C@H](c3ccccc3)[C@H](c3ccccc3)OC(=O)[C@H]1[C@@H]2C(=O)N1CCCCCCC1 | 1.16 | 1.29 (inactive) | 0.883 (inactive) | 0.243 (inactive) | 1.48 (inactive) | 2.14 (inactive) | 0.189 (inactive) | 0.364 (inactive) | 1.58 | 0.361 |
| C=CCN1C(=O)[C@@]2(Cc3ccccc3)N=C(c3ccc(OCCCO)cc3)O[C@H]2c2ccccc21 | -0.406 | -2.11 (inactive) | -2.82 (inactive) | 0.324 (inactive) | 1.39 (inactive) | 0.414 (inactive) | -0.304 (inactive) | -0.239 (inactive) | -4.23 | 0.212 |
| COC(=O)C[C@H]1O[C@]2(C(=O)N(Cc3ccccc3)c3ccc(I)cc32)[C@@H](C)[C@@H]1[Si](C)(C)c1ccc(OC)cc1 | -0.583 | -2.01 (inactive) | -0.146 (inactive) | 0.94 (inactive) | -0.435 (inactive) | 0.765 (inactive) | -0.493 (inactive) | -0.598 (inactive) | -0.196 | -0.211 |
| CCCC=C(CCC)[C@@H](NC(=O)c1ccccc1)c1ccccc1 | -0.232 | 0.752 (inactive) | -1.01 (inactive) | -0.421 (inactive) | 1.27 (inactive) | 0.0321 (inactive) | 0.164 (inactive) | 0.475 (inactive) | 0.0944 | 0.086 |
| Cc1ccc(S[C@]2(C(=O)NC3CC3)CC(=O)N(Cc3cc(C(F)(F)F)cc(C(F)(F)F)c3)[C@@H]2c2ccc(CO)cc2)cc1 | 1.1 | -1.03 (inactive) | 0.219 (inactive) | -2.37 (inactive) | 0.214 (inactive) | -0.921 (inactive) | 0.327 (inactive) | 0.561 (inactive) | 1.25 | 0.209 |
| CC(=O)NCCCC[C@@H]1NC(=O)[C@@H]2C[C@H](C(=O)NCc3ccc(F)cc3)[C@H](c3cccc(OCCO)c3)N2C1=O | -0.352 | 0.473 (inactive) | 0.0366 (inactive) | -0.79 (inactive) | 0.298 (inactive) | 0.625 (inactive) | -0.34 (inactive) | -0.17 (inactive) | 0.168 | -0.335 |
| C=CCC(OC(C)=O)[C@@H]1[C@@H](N(Cc2ccc(-c3ccccc3)cc2)C(=O)c2ccc(-c3ccccc3)cc2)c2cc(OCCCO)ccc2N1C(=O)Cc1ccc(OC)cc1 (stereo not given in full) | -0.149 | 0.335 (inactive) | 0.108 (inactive) | -0.979 (inactive) | 0.0429 (inactive) | -1.14 (inactive) | -0.0223 (inactive) | 0.185 (inactive) | 0.202 | -0.0596 |
| O=C1C2C=CC(C(O)C#Cc3ccccc3)N(Nc3ccccc3)C2C(=O)N1c1ccccc1 (stereo not given) | 0.198 | -3.55 (inactive) | -0.279 (inactive) | -0.766 (inactive) | 0.875 (inactive) | 0.143 (inactive) | -0.169 (inactive) | -0.143 (inactive) | 0.0581 | -0.189 |
| COC(=O)[C@@]1(Cc2ccccc2N=[N+]=[N-])N=C(c2ccc(OCCCO)cc2)O[C@H]1c1ccccc1CN=[N+]=[N-] | -4.57 | 1.16 (inactive) | -8.21 (active) | 0.648 (inactive) | 0.383 (inactive) | 0.992 (inactive) | 0.23 (inactive) | 0.887 (inactive) | -7 | 0.264 |
